Test results: PubChem BioAssay (NCATS)
Several values for one entry are separate records, joined by “and”; a condition that tells them apart may be missing. Equal values may be shown once. Records with an inconclusive call do not appear. Where a call stands in place of a potency, no number is given. Activity calls are given as the source filed them. Unless noted, calls follow the shape of the dose curve; as a rule, active = well fitted curve in the direction sought with a large enough effect; inconclusive = small, poorly fitted or top-dose-only effect, or another doubt; inactive = no such curve, though single readings can be large; an effect the other way counts as inactive or inconclusive.

Tests used:
[1] = Cell Viability - SK-N-SH (AID 435; calls by dose curve;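 also: potency is read from the fitted curve at half-maximal effect; compound exposure lasted 40 h at 37 °C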); conditions: SK-N-SH neuroblastoma cell viability qHTS
Method in brief: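 SK-N-SH neuroblastoma cells (1500/well) treated 40 h at 37 °C in complete medium; viability read as cellular ATP by CellTiter-Glo luminescence. Normalized to DMSO and 100 uM tamoxifen; AC50 from Hill fits of qHTS concentration-response.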

[2] = Cellular Toxicity (caspase-3) HUV-EC-C (AID 656); conditions: HUV-EC-C cells, caspase-3 activation (apoptosis), vehicle = 0, 100 µM tamoxifen = 100%; series mostly up to 92.2 µM
Method in brief: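 HUV-EC-C cells (1000/well) in complete medium, compound-treated 16 h at 37 °C; caspase-3/7 activity read by Caspase-Glo 3/7 luminescence. Normalized to DMSO (basal) and 100 uM tamoxifen (100%); AC50 from Hill-equation concentration-response fits.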

[3] = Cellular Toxicity (caspase-3) H-4-II-E (AID 663); conditions: H-4-II-E rat hepatoma; Potency: caspase-3 activation; series mostly up to 92.2 µM;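 also: cells exposed to compound for 16 hr before readout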
Method in brief: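 H-4-II-E rat hepatoma, 1500 cells/well, 5 hr settle at 37 °C; compound 16 hr, 37 °C, complete medium; Caspase-Glo 3/7, 20 min RT; luminescence. DMSO = 0%, 100 uM tamoxifen = 100%; Hill-equation AC50.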

[4] = Cell Viability - LYMP2-004 (AID 966); conditions: LYMP2-004 lymphoblastoid cell viability, qHTS; series mostly up to 92.2 µM; also: nearly all actives have a fitted effect of over 65% in size
Method in brief: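 Luminescent ATP read-out (CellTiter-Glo, 30 min RT) after 24 hr compound exposure at 37 C; 2500 lymphoblastoid cells/well, complete medium. Decrease in ATP = cytotoxicity; AC50 from standard Hill model.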

[5] = Cell Viability - LYMP2-005 (AID 967); conditions: LYMP2-005 lymphoblastoid cell viability; series mostly up to 92.2 µM
Method in brief: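 Human lymphoblastoid LYMP2-005 cells, 2,500 per well in complete medium, rested 5 h at 37C then compound-treated 24 h at 37C. Intracellular ATP read by CellTiter-Glo luminescence after 30 min at room temperature; AC50 from Hill-equation fits of concentration-response data.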

[6] = Cell Viability - LYMP2-013 (AID 970); conditions: LYMP2-013 lymphoblastoid cells viability; series mostly up to 92.2 µM; also: nearly all actives have a fitted effect of over 55% in size
Method in brief: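 CellTiter-Glo luminescence (cellular ATP) read after 30 min at RT. Cells: human lymphoblastoid line, 2500/well, 24 hr compound exposure at 37 C. Tetraoctylammonium bromide positive control; AC50 via standard Hill fit of qHTS titrations.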

[7] = Cell Viability - LYMP2-025 (AID 976); conditions: LYMP2-025 lymphoblastoid cell viability; series mostly up to 92.2 µM
Method in brief: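 CellTiter-Glo luminescence (cellular ATP) after 24 h compound exposure at 37 C; LYMP2-025 human lymphoblastoid cells, 2500/well, complete medium. Tetraoctylammonium bromide positive control. AC50 by Hill equation fit of qHTS concentration-response.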

[8] = Cell Viability - LYMP2-007 (AID 979); conditions: LYMP2-007 lymphoblastoid cell viability; series mostly up to 92.2 µM;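 also: cells exposed to compound for 24 h before reading; nearly all actives have a fitted effect of over 60% in size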
Method in brief: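 qHTS cytotoxicity: 2500 cells/well, 5 hr 37 C settle, compound 24 hr 37 C, CellTiter-Glo 30 min RT, luminescence. Decrease in ATP = toxicity. AC50 by standard Hill equation; tetraoctylammonium bromide positive control.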

[9] = Cell Viability - LYMP2-014 (AID 983); conditions: LYMP2-014 lymphoblastoid cells, viability qHTS; series mostly up to 92.2 µM; also: nearly all actives have a fitted effect of over 50% in size
Method in brief: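 2500 cells/well, 5 hr 37 C; cpd 24 hr 37 C, complete medium; CellTiter-Glo 30 min RT, luminescence; ATP loss = toxicity; AC50 via Hill eqn; tetraoctylammonium bromide positive control.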

[10] = Cell Viability - LYMP2-018 (AID 985); conditions: LYMP2-018 lymphoblastoid cells, viability (qHTS); series mostly up to 92.2 µM; also: nearly all actives have a fitted effect of over 50% in size
Method in brief: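 2500 cells/well; 5 hr 37 C; cmpd 24 hr 37 C, complete medium; CellTiter-Glo 30 min RT; luminescence. Tetraoctylammonium bromide positive control. AC50 via Hill fit.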

[11] = qHTS assay for small molecule agonists of retinoid X receptor alpha signaling (AID 588544); conditions: HEK293T RXRa-UAS-bla, beta-lactamase reporter, 18 h; 530 nm emission
[12] = target: Thyroid hormone receptor beta (Homo sapiens) (UniProt P10828); assay: qHTS assay for small molecule agonists of thyroid hormone receptor beta signaling (AID 588545; calls by dose curve); conditions: TR-UAS-bla GripTite HEK 293, beta-lactamase ratio, agonist mode, 18 h; series mostly up to 76.7 µM
Method in brief: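 Beta-lactamase reporter activity under TR response element control is measured in HEK 293 cells after 18 hrs compound exposure. Signal is ratiometric CCF4 fluorescence, 460/530 nm.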

[13] = qHTS assay for small molecule antagonists of retinoid X receptor alpha signaling (AID 588546); conditions: HEK293T RXRa-UAS-bla, beta-lactamase ratio, antagonist mode; measured here: W530 green channel, cytotoxicity proxy;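 also: cells stimulated with 9-cis-retinoic acid as agonist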
Method in brief: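 Beta-lactamase reporter inhibition, read as CCF4 fluorescence ratio (ex 405, em 460/530 nm) after 2 h at RT. HEK293T UAS-bla cells, 2500/well, were stimulated with 9-cis-RA at 500 or 100 nM final alongside test compound for 18 h at 37 C.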

[14] = qHTS assay for cell viability of HEK293 cells (AID 743288); conditions: ATP luminescence (CellTiter-Glo), 18 h, stronger effect = lower value; also: nearly all actives have a fitted effect of over 50% in size
Method in brief: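 Steps: plate 2,000 parental HEK293 cells per well; incubate ≥5 h, 37 C; add compounds in DMSO; incubate 18 h, 37 C; add CellTiter-Glo; wait 30 min at room temperature; read luminescence.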

[15] = MultiTox-Fluor Cytotoxicity Assay - LYMP1-002 - Dead Cells (AID 960); conditions: LYMP1-002 lymphoblastoid cells, dead-cell protease fluorescence; series mostly up to 46.1 µM; also: nearly all actives have a fitted effect of over 60% in size
Method in brief: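 Readout: fluorescence at 485/520 from cell-impermeant bis-AAF-R110 cleaved by proteases leaking from damaged cells. LYMP1-002 lymphoblastoid line, 16 hr compound treatment at 37 C, concentration-response in qHTS format; Hill-equation AC50 values.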

[16] = Cell Viability - LYMP2-022 (AID 987); conditions: LYMP2-022 lymphoblastoid cell viability; series mostly up to 92.2 µM; also: nearly all actives have a fitted effect of over 55% in size
Method in brief: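 Luminescent ATP read-out (CellTiter-Glo, 30 min, RT) after 24 hr, 37 C compound exposure of 2500 human lymphoblastoid cells/well in complete medium. Cytotoxicity taken as concentration-dependent ATP loss; AC50 from standard Hill equation.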

[17] = Cell Viability - LYMP2-024 (AID 988); conditions: LYMP2-024 lymphoblastoid cell viability; series mostly up to 92.2 µM; also: nearly all actives have a fitted effect of over 60% in size
Method in brief: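 ATP-based luminescence (CellTiter-Glo, 30 min RT) after 24 h compound exposure at 37 C of 2500 lymphoblastoid cells/well; decrease in ATP taken as cytotoxicity. qHTS concentration-response fitted to standard Hill equation for AC50.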

[18] = target: Thyroid hormone receptor beta (Homo sapiens) (UniProt P10828); assay: qHTS assay for small molecule antagonists of thyroid hormone receptor beta signaling (AID 588547; active = well fitted inhibition curve with a large enough effect in the signal ratio, with a control signal flat, not every such curve was filed as active; the % refers to the signal ratio;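 also: cells stimulated with 0.4 nM T3 agonist during compound exposure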); conditions: TR-UAS-bla HEK293, beta-lactamase ratio, antagonist mode, 18 h
Method in brief: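 TR-UAS-bla GripTite HEK293 cells in 2% charcoal/dextran FBS medium; compounds 0.59 nM to 92 uM with T3 at 0.4nM final, 18 h at 37 C. Beta-lactamase read by CCF4 fluorescence (460/530 nm); Hill fits gave IC50 and efficacy.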

[19] = target: Tumor necrosis factor (Homo sapiens) (UniProt P01375); assay: qHTS assay to identify small molecules that stimulate Tumor Necrosis Factor-alpha (TNF-alpha) secretion (AID 651757; active = well fitted curve in the direction sought with a large enough effect in the signal ratio; the % refers to the signal ratio); conditions: Human cells, HTRF 665/615 ratio; series mostly up to 92.2 µM
Method in brief: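 THP-1 cells, 3000/well; compound 17 hrs, 37 C; add cryptate/XL665 anti-TNF-alpha antibody pair; 3 hr RT; TR-FRET (HTRF) read of secreted TNF-alpha. Quantitative HTS format.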

[20] = target: Nuclear receptor subfamily 1 group I member 2 (Rattus norvegicus) (UniProt Q9R1A7); assay: qHTS assay for small molecule activators of the rat pregnane X receptor (rPXR) signaling pathway (AID 651751; call rule not given here); conditions: rPXR reporter cells, luciferase (One-Glo), 24 h
Nuclear receptor subfamily 1 group I member 2 (Rattus norvegicus), sequence (Q9R1A7 whole entry, looked up): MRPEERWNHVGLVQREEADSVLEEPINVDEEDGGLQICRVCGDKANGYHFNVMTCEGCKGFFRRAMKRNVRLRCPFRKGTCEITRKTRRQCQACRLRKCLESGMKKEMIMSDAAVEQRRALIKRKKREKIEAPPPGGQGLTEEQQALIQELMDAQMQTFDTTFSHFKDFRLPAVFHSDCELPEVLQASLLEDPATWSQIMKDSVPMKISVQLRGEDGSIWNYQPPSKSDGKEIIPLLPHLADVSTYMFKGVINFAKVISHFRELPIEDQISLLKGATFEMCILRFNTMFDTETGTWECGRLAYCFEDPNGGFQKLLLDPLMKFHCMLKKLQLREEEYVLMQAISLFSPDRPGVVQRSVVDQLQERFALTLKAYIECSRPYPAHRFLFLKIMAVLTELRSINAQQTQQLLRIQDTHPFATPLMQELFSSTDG

Tumor necrosis factor (Homo sapiens), sequence (P01375 whole entry, looked up): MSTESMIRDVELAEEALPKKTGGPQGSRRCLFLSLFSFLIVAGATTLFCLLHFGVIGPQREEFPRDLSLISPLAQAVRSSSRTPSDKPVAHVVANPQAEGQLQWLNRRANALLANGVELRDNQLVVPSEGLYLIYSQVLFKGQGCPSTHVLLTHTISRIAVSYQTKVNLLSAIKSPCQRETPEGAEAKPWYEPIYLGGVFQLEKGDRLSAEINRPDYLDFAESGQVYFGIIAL
Thyroid hormone receptor beta (Homo sapiens), sequence (P10828 whole entry, looked up): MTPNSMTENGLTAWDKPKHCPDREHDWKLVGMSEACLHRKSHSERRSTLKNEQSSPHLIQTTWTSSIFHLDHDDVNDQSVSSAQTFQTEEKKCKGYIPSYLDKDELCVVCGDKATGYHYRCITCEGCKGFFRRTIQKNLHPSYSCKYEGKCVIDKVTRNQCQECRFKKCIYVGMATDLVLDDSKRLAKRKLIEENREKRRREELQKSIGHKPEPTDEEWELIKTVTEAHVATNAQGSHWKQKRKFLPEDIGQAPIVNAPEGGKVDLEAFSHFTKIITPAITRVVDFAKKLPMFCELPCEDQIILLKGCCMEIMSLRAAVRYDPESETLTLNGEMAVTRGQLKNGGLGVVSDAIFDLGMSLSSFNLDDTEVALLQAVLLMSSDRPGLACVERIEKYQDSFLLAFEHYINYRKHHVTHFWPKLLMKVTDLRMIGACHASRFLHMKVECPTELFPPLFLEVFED

| Structure (SMILES) | Potency [1] | outcome [2] | Potency [3] | Potency [4] | Potency [5] | Potency [6] | Potency [7] | Potency [8] | Potency [9] | Potency [10] | max response [11] | Potency [12] | max response [13] [%] | max response [14] | Potency [15] | Potency [16] | Potency [17] | activity change % (negative = inhibition) [18] | outcome [19] | max response [20] |
| --- | --- | --- | --- | --- | --- | --- | --- | --- | --- | --- | --- | --- | --- | --- | --- | --- | --- | --- | --- | --- |
| c1ccc(Nc2ccc(Nc3ccccc3)cc2)cc1 | > 92 µM (inactive) | inactive | inactive | inactive | inactive | inactive | inactive | inactive | inactive | inactive | 0.613% | inactive | -12.1 | -19.5% (inactive) |  |  |  |  |  |  |
| CC(C)CC(C)N (configuration not stated) | > 92 µM (inactive) |  | inactive | inactive | inactive | inactive | inactive | inactive | inactive | inactive | -12.2% | inactive | -2.75 | 1.65% (inactive) | inactive | inactive | inactive | 11.1% (inactive) | inactive | 0.275% (inactive) |
| Oc1ccc(Cl)c(Cl)c1Cl | > 92 µM (inactive) | inactive |  | inactive | inactive | inactive | inactive | inactive | inactive | inactive | -5.29% | inactive |  | -4.77% (inactive) | inactive | inactive | inactive | 14.5% (inactive) | inactive | 8.33% (inactive) |
| CC(C)C#N | > 92 µM (inactive) | inactive | inactive | inactive | inactive | inactive | inactive | inactive | inactive | inactive | -7.08% | inactive | -7.48 | 0.536% (inactive) | inactive | inactive | inactive | -3.27% (inactive) | inactive | 3.94% (inactive) |
| Clc1ccccc1 |  |  | inactive | inactive | inactive | inactive | inactive | inactive | inactive | inactive | -8.37% | inactive | -7.38 | 10.9% (inactive) | inactive | inactive | inactive | 8.57% (inactive) | inactive | -2.96% (inactive) |
| C=CCCl | > 92 µM (inactive) | inactive | inactive | inactive | inactive | inactive | inactive | inactive | inactive | inactive | -13.3% |  |  | 2.61% (inactive) | inactive | inactive | inactive | -1.64% (inactive) | inactive | 0.623% (inactive) |
| CCC[N+](=O)[O-] | > 92 µM (inactive) | inactive | inactive | inactive | inactive | inactive | inactive | inactive | inactive | inactive | -16.6% | inactive |  | 2.89% (inactive) | inactive | inactive | inactive | -9.22% (inactive) | inactive | 7.37% (inactive) |
| CC(C)(OOC(C)(C)c1ccccc1)c1ccccc1 | > 92 µM (inactive) | inactive | inactive | inactive | inactive | inactive | inactive | inactive | inactive | inactive | -7.49% and -13.6% | inactive | -11 | -10.5% (inactive) and -9.14% (inactive) | inactive | inactive | inactive | 6.91% (inactive) | inactive | -3.9% (inactive) and 4.2% (inactive) |
| O=[N+]([O-])CCO | > 92 µM (inactive) | inactive | inactive | inactive |  | inactive | inactive | inactive | inactive | inactive | 10.9% | inactive | 2.49 | -4.92% (inactive) | inactive | inactive | inactive | 2.47% (inactive) | inactive | 2.92% (inactive) |
| Nc1ccc(Cl)c(Cl)c1 |  | inactive | inactive | inactive | inactive | inactive | inactive | inactive | inactive | inactive | 3.91% | inactive | 2.84 | -1.26% (inactive) | inactive | inactive | inactive | 2.33% (inactive) | inactive | 0.573% (inactive) |
| c1ccc(N=NNc2ccccc2)cc1 | > 92 µM (inactive) | inactive | inactive | inactive | inactive | inactive | inactive | inactive | inactive | inactive | 7.75% | inactive | -2.24 | 5.57% (inactive) and -4.44% (inactive) | inactive | inactive | inactive | 0.0148% (inactive) | inactive |  |
| CCBr |  | inactive | inactive | inactive | inactive | inactive | inactive | inactive | inactive | inactive | -3.72% | inactive | -5.59 | -3.34% (inactive) | inactive | inactive | inactive | -4.65% (inactive) | inactive | 4.52% (inactive) |
